# Screens deposited in PubChem BioAssay by several laboratories.
# The list is not random: actives were taken first. Their share in the collection is about 3.3%.
# MBD2 DNA inh – inhibitors of human MBD2 binding to methylated oligonucleotide; AID 686964; 0.31% of 370,000 active; TR-FRET; inhibition, % at 4.4 µM; in the data active means inhibition above about 13%
# Target sequence (Q9UBB5 whole entry, looked up): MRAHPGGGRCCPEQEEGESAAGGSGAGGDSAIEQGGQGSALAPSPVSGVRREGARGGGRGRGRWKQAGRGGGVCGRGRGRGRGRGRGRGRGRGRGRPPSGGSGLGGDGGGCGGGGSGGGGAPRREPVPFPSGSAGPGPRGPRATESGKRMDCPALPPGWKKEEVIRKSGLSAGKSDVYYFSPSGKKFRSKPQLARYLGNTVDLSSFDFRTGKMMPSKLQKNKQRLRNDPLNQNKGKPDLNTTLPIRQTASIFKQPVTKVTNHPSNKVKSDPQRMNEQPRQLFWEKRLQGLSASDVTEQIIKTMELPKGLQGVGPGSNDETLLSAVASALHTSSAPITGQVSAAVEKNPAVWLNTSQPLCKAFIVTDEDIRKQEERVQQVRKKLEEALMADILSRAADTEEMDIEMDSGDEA
# PfGluPho inh – PfG6PD (Plasmodium falciparum) enzyme inhibition. PfGluPho enzyme, NADPH resazurin-diaphorase fluorescence. inhibition, % at 20 µM. 0.78% of 350,000 active. AID 504690;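 active means inhibition reaching at least a set limit at 20 µM in the primary screen, cut at about 59% in these data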;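 further: 0% = DMSO wells with substrate and 100% = DMSO wells lacking glucose-6-phosphate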
# UHRF1 binding – blocks human UHRF1 binding to methylated DNA; AID 687016; UHRF1 binding to methylated oligo, TR-FRET; Q96T88; 0.75% of 370,000 active; inhibition, % at 4.4 µM;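 further: UHRF1 SRA domain binding a hemimethylated CpG hairpin DNA probe; 0% = median of test compound wells and 100% = reference inhibitor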
# PfM18AAP inh – blocks P. falciparum M18 aspartyl aminopeptidase; inhibition, % at 7.35 µM; 1.2% of 290,000 active; AID 1822; recombinant PfM18AAP, H-Glu-NHMec fluorogenic cleavage;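 active means inhibition above the campaign mean inhibition over all tested compounds plus 3 SD, cut at about 28% in these data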;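 further: 0% = plate median of test compound wells and 100% = 2 mM ZnCl2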
# PRMT1 inh – inhibitors of human PRMT1; Q99873; recombinant PRMT1, activity-based probe fluorescence polarization; inhibition, % at 2.79 µM; 1.3% of 370,000 active;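 active means inhibition above about 21% made by adding two undisclosed values, limit read from the data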
# UHRF1 ctr MBD2 – counter-screen for MBD2 inhibitors: human UHRF1 methylated DNA binding inhibitors. UHRF1 binding to methylated oligonucleotide, TR-FRET. 25% of 1,000 active. shares compounds with MBD2 DNA inh. AID 720530. inhibition, % at 4.4 µM;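 further: UHRF1 SRA domain binding a labeled hemimethylated CpG hairpin DNA; 0% = vehicle only and 100% = reference inhibitor with vehicle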
# MBD2 confirm – confirmation of human MBD2-DBD methylated oligonucleotide binding inhibitors; shares compounds with MBD2 DNA inh; TR-FRET MBD2-DBD binding to methylated oligonucleotide; inhibition, % at 4.4 µM; 26% of 1,000 active; AID 720531; in the data active means inhibition above about 14%
# Starred values were filed as active, the others as inactive; · = no result shown; ! = not active in a repeat. Unless noted, no stated cut-off is given here; in the data, active means inhibition above about 21%; inactive means the rest.
SMILES,MBD2 DNA inh,PfGluPho inh,UHRF1 binding,PfM18AAP inh,PRMT1 inh,UHRF1 ctr MBD2,MBD2 confirm
Oc1ccc(Br)cc1/C=N/n1c(-c2ccccc2)n[nH]c1=S,3,11,0,1,4,·,·
O=C1c2cccc(NCCNCCO)c2C(=O)c2cccc(NCCNCCO)c21,107*,11,93*,·,5,93*,108*
O=C(/C=C/c1cccs1)N1CCC2(CC1)Oc1ccc(Cl)cc1C(=O)C21CC(c2cccnc2)=NO1 (stereo not drawn),16*,-3,-2,·,-3,6,2
Cc1ccc(S(=O)(=O)N2CCCC(C(=O)NCCN3CCC(Cc4ccccc4)CC3)C2)cc1 (stereo not drawn),-1,·,-2,·,0,·,·
O=Cc1ccc2oc3nc4n(c(=O)c3c(=O)c2c1)CCCS4,18*,28,16,-26,14,38*,36*
OC[C@@H](O)C(O)[C@@H](O)CO (stereo partly drawn),22*,·,13,·,21,6,3
CC1(C)S[C@@H]2[C@H](NC(=O)[C@H](N)c3ccccc3)C(=O)N2[C@H]1C(=O)O,47*!,-20,81*!,4,2,77*,31*
CCOc1ccc(CCNC(=O)Cc2ccccc2)cc1OCC,3,·,-1,·,2,·,·
COc1cccc(NC(=O)NC2CCCCC2C)c1 (stereo not drawn),8,-14,5,-3,1,·,·
O=C(COC(=O)CNC(=O)c1ccc(Cl)cc1)Nc1ccc(Cl)cc1C(F)(F)F,61*,10,1,2,7,9,1
COc1ccc(S(=O)(=O)NCc2ccncc2)cc1NC(=O)c1ccccc1,16*,-7,33*,·,-2,5,2
CC(=O)Nc1cc(-c2cccc(C(=O)N(C)C)c2)cn2c(-c3ccc(C(C)=O)cc3)cnc12,14*,·,-3,·,0,8,5
CC(C)[C@H](NC(=O)OCc1ccccc1)C(=O)N[C@@H](Cc1ccccc1)C1(O)CN(C)C(C(=O)NCc2ccccn2)CO1 (stereo partly drawn),3,·,-2,·,4,·,·
CCOC(=O)c1c(NC(=O)c2ccc(S(=O)(=O)N3CCOCC3)cc2)sc2c1CCN(C(C)C)C2,20*,-21,25*,-2,-4,34*,27*
CSc1nsc(SCC(=O)Nc2ccc(C(N)=O)cc2)n1,23*,-15,0,-6,4,6,2
COCCNC(=O)COC(=O)c1ccc(OCC(=O)Nc2ccccc2OC)c(OC)c1,4,0,4,-3,-2,·,·
Cc1cc(C)c2c(N)c3ccccc3nc2n1,20*,-7,22*,7,-1,21*,25*
Cc1ccc(Cn2cc(CN3[C@@H](CC(C)C)COc4cc(Br)ccc4S3(=O)=O)nn2)cc1,-1,·,4,·,-1,·,·
COc1cc(OC)nc(Oc2ccccc2/C=N/O)n1,15*,15,0,·,-2,0,4
O=C(CN1CCOCC1)NCCC12CC3CC(CC(C3)C1)C2,14*,18,4,-5,4,2,4
COc1ccc(NC(=O)c2cccs2)cc1C(=O)N1CCN(c2ccccc2)CC1,24*,11,1,3,2,9,2
COc1ccc2c(c1OC)c(=O)n1c3ccc(OC(C)C(=O)NCCCN4CCOCC4)cc3c3ccnc2c31 (stereo not drawn),·,23,·,27,·,·,·
C=CCNC(=S)Nc1ccc2nsnc2c1,-4,-3,-6,9,-2,·,·
Oc1ccc2oc3c(c2c1C=NCc1ccncc1)CCCC3,-7,-1,-3,12,3,·,·
COc1ccc2c(c1OC)c(=O)n1c3ccc(OC(C)C(=O)NCCN4CCOCC4)cc3c3ccnc2c31 (stereo not drawn),36*,27,43*,5,-3,52*,50*
SMILES,MBD2 DNA inh,PfGluPho inh,UHRF1 binding,PfM18AAP inh,PRMT1 inh,UHRF1 ctr MBD2,MBD2 confirm
COc1ccc(C(=O)OCC(=O)c2ccc[nH]2)cc1,67*,1,13,·,-2,9,2
Cc1cc(C)cc(C(=O)OCCCN(C)C2CN(Cc3cn(Cc4ccccc4F)nn3)S(=O)(=O)C2)c1 (stereo not drawn),11,·,15,·,2,·,·
C/C(=N\NC(=O)c1cccc(N/N=C(\C)c2ccco2)c1)c1ccco1,-2,18,-1,10,6,·,·
CC(C)C[C@H]1CN(CCCC[C@H]2CNC(=O)C(=O)N2CCc2ccc(O)cc2)C(=O)C(=O)N1Cc1ccccc1,13*,·,25*,·,8,7,3
CN(CC(=O)Nc1ccc(N2CCOCC2)cc1)C(=O)CCNC(=O)c1ccccc1Cl,14*,1,5,·,3,10,2
CCCCn1nnnc1C1(C)CCC(=O)N1CCCn1ccnc1 (stereo not drawn),14*,·,17,·,7,17,16*
COCC(=O)N(Cc1ccccc1)c1ccccc1C(=O)Nc1cc(OC)ccc1OC,1,·,3,·,8,·,·
O=C(COC(=O)CSc1ccc(F)cc1)NCCCc1ccccc1,-2,-6,1,·,-2,·,·
O=C(Cc1cccs1)N(Cc1cccs1)C1(C(=O)NC2CCCC2)CCCCC1,13*,5,24*,-1,-4,2,4
O=C(O)c1cc(N2C(=O)CCC2=O)ccc1Cl,15*,0,18,-2,0,4,2
Cc1ccc(C)c2[nH]c(=O)c(CN(CCN3CCOCC3)Cc3nnnn3CC3CCCO3)cc12 (stereo not drawn),18*,-2,3,-1,9,6,1
COC(=O)[C@]12C[C@H](CC(=O)N3CCOCC3)C(=O)N(CCC3=CCCCC3)C1=C[C@H](C(C)C)O[C@@H]2C1CC1,4,·,-3,·,1,·,·
Cc1ccc(Cc2c(-c3cccc(Cl)c3)nc3ccc(C)cn23)cc1,6,·,16,·,-2,·,·
Cc1cc(OC(C)C(=O)N2CCN(c3ccc(F)cc3)CC2)c2c(C)c(C)c(=O)oc2c1 (stereo not drawn),0,1,-1,-5,0,·,·
CCOc1cc(C(=O)N(C)c2ccccc2)cc(OCC)c1OCC,0,1,0,1,3,·,·
COC(=O)C1=C(C)N(CC(C)C)C(=S)NC1c1cccc(F)c1 (stereo not drawn),6,·,4,·,9,·,·
CC(Oc1ccc2ccc(=O)oc2c1)C(=O)N1CCOCC1 (stereo not drawn),4,-13,6,·,-6,·,·
CC(C)(C)NC(=S)NNC(=O)c1cccc(Br)c1,0,3,1,5,0,·,·
O=C1/C(=C\c2ccccc2)CN(C(=O)CCN2CCCCC2)C/C1=C/c1ccccc1,0,44,-3,·,6,·,·
O=C(NC1CCCC1)C(c1ccccn1)N(C(=O)c1csnn1)c1ccccc1Cl (stereo not drawn),1,-13,-2,1,-2,·,·
NC(=O)COC(=O)c1cc(Cl)cc(Cl)c1N,32*,6,5,0,8,3,2
Cc1ccc(NCCN(C)C)c2c(=O)c3cc(O)ccc3sc12,13*,21,-5,·,1,10,27*
COC(=O)[C@H](CC(C)C)N(Cc1cn(CC2CCCCC2)nn1)S(=O)(=O)c1ccccc1Br,17*,·,18,·,5,8,11
COc1ccc(C2C3=C(CC(C)(C)CC3=O)Oc3ncn(CCO)c(=N)c32)cc1OC (stereo not drawn),49*,-6,6,-1,0,7,2
O=C1CCc2cc(S(=O)(=O)N3CCN(Cc4cccc5c4OCO5)CC3)ccc2N1,-3,·,1,·,6,·,·
